# Experimental data reported in PubChem BioAssay AID485297 (National Center for Advancing Translational Sciences (NCATS), 2010).
# About 9,100 (2.8%) of roughly 320,000 compounds were called active. Where a call stands in place of a potency, no number is given. Not shown: some 3% with an inconclusive outcome. The call rests on the fitted dose curve; in most records, active means well fitted activation curve with a large enough effect; inconclusive means small, poorly fitted or top-dose-only effect; inactive means no such curve, though single readings can be large or run the other way. For the sample, actives were picked, then their nearest neighbours and some compounds at random.
# Experiment: qHTS Assay for Rab9 Promoter Activators; further: nearly all actives have a fitted effect of over 60% in size
# Details: Huh7 Rab9 promoter-luciferase reporter, luminescence, 24 h; series mostly up to 9.22 µM
# Procedure, shortened: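 Measured in stably transfected Huh7 cells bearing a Rab9 promoter–luciferase construct: 24 h compound treatment at 37 °C, followed by luminescence detection.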
# Potency means the concentration at half of the fitted maximal effect.
row,SMILES,Potency
1,CN(CC(=O)Nc1ccc(F)c(F)c1F)C(=O)Cn1cnc2c1c(=O)n(C)c(=O)n2C,inactive
2,C=CC1(C)CC(=O)C2(O)C(C)(O1)C(OC(C)=O)C(O)C1C(C)(C)CCC(O)C12C (stereo unspecified),inactive
3,COc1ccc(C)cc1NC(=O)c1cc(-c2ccccc2)nc2c1cnn2C(C)C,inactive
4,C=CC(=O)OCCOCCOCCOCCOC(=O)C=C,inactive
5,Cc1ccsc1C(=O)N/N=C/c1ccc([N+](=O)[O-])cc1,3.55 µM (active)
6,C=CCSc1ccc(S(=O)(=O)N2CCN(C)CC2)cn1,inactive
7,Cc1ccnc(NC(=O)CNC(=O)c2ccccc2)c1,inactive
8,COc1cc(OC)cc(C(=O)NCC(=O)OCc2csc(-c3ccccc3)n2)c1,inactive
9,CCCCN(CC)C(=O)c1ccccc1Oc1ccccc1,inactive
10,O=C(COC(=O)Cc1ccccc1F)NCCc1ccccc1,inactive
11,COC(=O)C1=CN(c2ccc(F)c(F)c2)C=C(C(=O)OC)C1c1ccc([N+](=O)[O-])cc1,inactive
12,O=C(COC(=O)c1ccccc1)c1ccc2c(c1)OCCO2,0.631 µM (active)
13,CC(C(=O)NC1CCCC1)N1CCN(S(=O)(=O)c2ccccc2Cl)CC1 (stereo unspecified),inactive
14,COCCN(C(=O)CC1CCCCC1)c1c(N)n(CC(C)C)c(=O)[nH]c1=O,inactive
15,COc1ccc(-c2noc(CNC(=O)C(C)Oc3ccccc3)n2)cc1 (stereo unspecified),inactive
16,Cn1c(S(=O)(=O)O)nc2ccccc21,inactive
17,CC1(C)CC(=O)C=C(c2ccc3ncccc3c2)C1,inactive
18,COc1ccc(-c2cc(C(=O)NCCCn3ccnc3)no2)cc1,inactive
19,COc1ccc(S(=O)(=O)N2CCOCC2)cc1NC(=O)c1ccc(OCC(C)C)c(OC)c1,inactive
20,O=C(O)c1ccc2c(c1)C(=O)N(c1ccc(/C=C/C(=O)c3ccccc3)cc1)C2=O,inactive
21,CCc1cccc(C)c1NC(=O)COC(=O)CC1CCCC1,inactive
22,Cc1cc(C(F)(F)F)nn1-c1nc(-c2ccco2)cc(C(F)(F)F)n1,inactive
23,O=C(COC(=O)CNC(=O)C1CCCCC1)Nc1cccc(F)c1,inactive

row,SMILES,Potency
1,COc1ccc(NC(=O)CC2SC(N3CCCCC3)=NC2=O)cc1OC (stereo unspecified),inactive
2,COc1ccccc1NC(=O)COC(=O)COc1ccccc1F,inactive
3,COc1ccc(NC(=S)N2N=CCC2c2ccccc2)cc1 (stereo unspecified),3.16 µM (active)
4,CCCc1nc2ccccc2c(=O)n1/N=C/c1ccc(O)c(O)c1,inactive
5,O=C(O)c1cccc(N2C(=O)Nc3ccccc3N2O)c1,inactive
6,CCCCNC(=O)C(=O)c1ccccc1NC(C)=O,inactive
7,CCOC(=O)/C(C#N)=C/c1ccc(N2CCCCC2)cc1,3.16 µM (active)
8,O=C1c2cccc(OCC(=O)N3N=C(c4cccs4)CC3c3ccc(F)cc3)c2CCN1Cc1ccccc1 (stereo unspecified),inactive
9,Cc1ccc(NC(=O)CN(C)CC(=O)Nc2cccc(F)c2)cc1[N+](=O)[O-],inactive
10,Cc1cc(CO)nn1-c1ccc([N+](=O)[O-])cc1,inactive
11,O=[N+]([O-])c1ccc(NC(=S)N2CCN(c3ccccn3)CC2)cc1,inactive
12,CCOc1ccc2oc(C(=O)N(CC)CC(=O)Nc3ccc(NC(C)=O)cc3)c(C)c2c1,inactive
13,Cc1cnc(NC(=O)c2ccc(Cl)nc2)s1,2.82 µM (active)
14,CC(C)C(=O)Nc1ccc2oc(=O)ccc2c1,inactive
15,O=C(CN1CCN(C2CCS(=O)(=O)C2)CC1)N1N=C(c2ccc(Cl)cc2)CC1c1ccco1 (stereo unspecified),inactive
16,O=C(c1cc(-c2cccc(O)c2)on1)N1CCc2ccccc2C1,inactive
17,COc1ccccc1OCCNC(=O)C(CCSC)NC(=O)COc1ccccc1 (stereo unspecified),inactive
18,O=S(=O)(Nc1ccc(-n2cnnn2)cc1)c1ccc(Cl)cc1,inactive
19,O=C(CCNS(=O)(=O)c1ccccc1)NCCCc1ccccc1,inactive
20,O=c1c(-c2ccccc2)coc2cc(O)ccc12,2.82 µM (active)
21,Cc1ccc(C)c(NC(=O)c2ccc3nccnc3c2)c1,inactive
22,Cc1ccc2nc(-c3ccc(NC(=O)c4cccnc4)cc3)oc2c1,0.199 µM (active)
23,Cc1ccc2c(N)c(C(=O)c3ccccc3)sc2n1,3.16 µM (active)

row,SMILES,Potency
1,CCCNC(=O)c1ccc(Cl)c(Cl)c1,inactive
2,COc1ccc(S(=O)(=O)Nc2ccc3cn[nH]c3c2)cc1[N+](=O)[O-],inactive
3,COc1ccc(-c2sc3ccc(OC)cc3c2C#Cc2ccccn2)cc1,inactive
4,COc1ccc(C(=O)NCC2CCCCC2)cc1S(=O)(=O)N1CCCC1,inactive
5,Cc1cc(Cl)c2oc(C(=O)N3CCC(O)(c4ccccc4)CC3)c(C)c2c1,inactive
6,Cc1ccc(C)c(C(=O)COC(=O)Cn2[nH]c(=O)c3ccccc3c2=O)c1,inactive
7,COc1ccc(CNC(=O)CN2C(=O)NC3(CCCc4sccc43)C2=O)cc1 (stereo unspecified),inactive
8,Cc1cc(NC(=O)COn2nnc3ccccc32)no1,inactive
9,COc1ccc(C(=O)Cc2cnn(-c3ccccc3)c2)c(O)c1,3.16 µM (active)
10,O=C(NCCC1=CCCCC1)c1ccc(-n2cncn2)cc1,3.16 µM (active)
11,CC(=NCc1ccco1)c1c(C(F)(F)F)[nH]n(-c2nc3ccccc3s2)c1=O,2 µM (active)
12,CCOC(=O)c1ccc(NC(=S)Nc2cc(C)cc(C)n2)cc1,inactive
13,O=C(CCNC(=O)c1ccc(Cl)cc1)NC1CCCc2ccccc21 (stereo unspecified),inactive
14,O=C(Nc1ccc(-c2csc(Nc3cccc(C(F)(F)F)c3)n2)cc1)c1cccc(C(F)(F)F)c1,inactive
15,O=c1cc(Cn2nnc(-c3ccc(Cl)cc3)n2)nc2sccn12,inactive
16,C/C(N)=C(/C#N)C(=O)COC(=O)CNS(=O)(=O)c1ccc(C)cc1,inactive
17,Cc1cc(C)n2nc(C(=O)OCC(=O)N(C)CC(=O)Nc3ccc(F)cc3)nc2n1,inactive
18,COc1ccc(S(=O)(=O)N2CCOCC2)cc1NC(=O)CSc1cc(C)ccc1C,inactive
19,Cc1ccc(C(=O)NNC(=O)c2cccs2)cc1,2.82 µM (active)
20,CCCc1ccc(OCCNC(=O)c2ccco2)cc1,inactive
21,CC(=NCc1ccco1)C1=C(O)c2ccccc2C1=O,inactive
22,CCOC(=O)c1sc(=NC(=O)c2ccc(Br)cc2)n(C)c1C,inactive
23,O=C(NCc1ccccc1CN1CCCC1)C1CCN(S(=O)(=O)c2ccc(Cl)cc2)CC1,inactive

row,SMILES,Potency
1,COc1ccccc1OCC(=O)Nc1c2c(nn1-c1ccc(F)cc1)CS(=O)(=O)C2,inactive
2,CCOc1ccc(NC(=O)CN(C)C(=O)CSc2ccccc2)cc1OCC,inactive
3,CN(C)/C=C/C(=O)c1ccccc1F,inactive
4,O=C(NCc1ccco1)c1cccn2c(=O)c3c4c(sc3nc12)CCCC4,inactive
5,COc1ccc(OC)c(CN2CCN(C(=O)CNC(=O)c3cc(C)cc(C)c3)CC2)c1,inactive
6,Cc1ccc(-c2csc(NC(=O)Cn3[nH]c(=O)c4ccccc4c3=O)n2)cc1,inactive
7,Cc1nonc1C1CCCN1C(=O)c1cc(COc2cccc(C(F)(F)F)c2)on1 (stereo unspecified),inactive
8,CCOC(=O)c1ccc(NC(=O)C2CC(=O)N(c3ccc4c(c3)OCCO4)C2)cc1 (stereo unspecified),inactive
9,CCCCC/C=C/C1=CC(=O)C[C@H](c2ccc(Cl)cc2)C1,inactive
10,O=C(NC1CCCC1)c1ccc(Br)s1,inactive
11,Cc1ccc(-c2csc(NC(=O)c3cccs3)n2)cc1,3.55 µM (active)
12,COCC1CCCN(Cc2nc(-c3ccc4c(c3)OCO4)no2)C1 (stereo unspecified),3.16 µM (active)
13,N#Cc1nc(-c2cccc3ccccc23)oc1N,inactive
14,COc1cccc(C(O)c2nc3ccccc3n2C)c1 (stereo unspecified),inactive
15,COc1ccc(C2Nc3ccccc3C(=O)N2c2ccc(Cl)cc2)cc1Cn1cc([N+](=O)[O-])cn1 (stereo unspecified),2 µM (active)
16,Cc1cccc(NC(=O)c2ccc3nsnc3c2)c1C,inactive
17,CCOc1ccc(C(=O)Nc2ccc(S(=O)(=O)Nc3cc(C)on3)cc2)cc1,inactive
18,O=C(c1cc(-c2ccc(F)cc2)on1)N1CCN(c2ccc(F)cc2)CC1,inactive
19,Cc1cccc(-n2ncc(Cl)c(Cl)c2=O)c1,inactive
20,COc1ccc(NC(=O)C2COc3ccccc3O2)cc1 (stereo unspecified),3.16 µM (active)
21,CC(C)N(C(=O)CN1CCN(S(=O)(=O)c2ccc(Br)s2)CC1)C(C)C,inactive
22,CC(C)(CNC(=O)CNC(=O)C1CCCCC1)N1CCOCC1,inactive
23,CCS(=O)(=O)Nc1cccc(-c2cc(-c3ccccc3)c3cc(C)ccc3n2)c1,inactive

row,SMILES,Potency
1,COC(=O)c1c(NC(C)=O)sc(C(=O)Nc2ccccc2OC)c1C,inactive
2,c1cnc(N2CCN(c3ccc4ccccc4n3)CC2)nc1,3.16 µM (active)
3,CCC(C)N(C)C1CCN(C(=S)Nc2ccc(OC)cc2)CC1 (stereo unspecified),inactive
4,COCCNc1nnc(SCC(=O)NNC(=O)c2ccco2)s1,inactive
5,CC(C)c1ccc(/C=C/C(=O)NNC(=O)c2cccnc2)cc1,inactive
6,Cc1ccc2c(c1)c1ncnc(N3CCc4ccccc4C3)c1n2C,inactive
7,Nc1c(C(=O)OCC(=O)Nc2ccc(OC(F)F)cc2)[nH]c(=O)[nH]c1=O,inactive
8,COc1ccccc1-n1nnnc1SCC(=O)NC(=O)Cc1ccccc1,inactive
9,CN(C)C(CNC(=O)c1cccc(C#N)c1)c1ccco1 (stereo unspecified),inactive
10,O=C(CSc1nnc(-c2ccco2)n1CC1CCCO1)c1ccccc1 (stereo unspecified),inactive
11,CC(C)C(=O)Nc1ccc(C(=O)NNC(=O)c2cccs2)cc1,inactive
12,CCc1ccccc1NC(=O)CN(C)C(=O)c1cc(C2CC2)nn1-c1ccccc1,inactive
13,COc1ccc(C(=O)NNC(=O)c2cnccn2)cc1[N+](=O)[O-],inactive
14,O=C(NC1CCCCC1)c1ccc(-c2ccc(Cl)cc2)o1,2.82 µM (active)
15,O=C(COC(=O)c1c(Cl)cccc1Cl)Nc1cccc(S(=O)(=O)NC2=NCCCCC2)c1,inactive
16,CCCCSc1nc2ccccc2[nH]1,2 µM (active)
17,Cc1ccc(S(=O)(=O)N(C)C)cc1NC(=O)CN1c2cccc3cccc(c23)S1(=O)=O,inactive
18,Cc1cccn2c(=O)nc(SCC(=O)NCc3ccccc3Cl)nc12,inactive
19,CCCSC(=S)NC1CCS(=O)(=O)C1 (stereo unspecified),inactive
